Consider five compounds from PubChem BioAssay (EPA / NIEHS).

The term AC50 denotes the midpoint of the concentration-response curve, whichever way the signal moves.

Inconclusive results are not listed. Activity calls are given as the source filed them. The calls were made as follows, unless noted: active = hit-call score of the fitted dose curve at least 0.9, where 1 is the maximum; inactive = score below 0.9.

Test [1] is described as follows: BSK_LPS_SRB: Viability Assessment in the BioMAP Diversity Plus: LPS Assay (AID 2283079).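 Also: total protein by sulforhodamine B absorbance as a cytotoxicity measure; measured one day after compound addition.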 The conditions noted are these: primary human HUVEC with PBMC. In short, it runs like this: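 HUVEC + PBMC co-culture, LPS-stimulated; compound 24 h. 10% TCA fix, 0.1% SRB stain, A560. Bidirectional fit vs DMSO.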
Read-out in test [2]: Interleukin-1 alpha (IL1a), IL1A (gene 3552)
As to the kind of experiment: BSK_LPS_IL1a: BioMAP Diversity Plus: LPS Assay for Interleukin-1 alpha (IL1a) Biomarker Activity (AID 2283080). The following applies: primary human HUVEC with PBMC; actives raise or lower the signal. In short, it runs like this:
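HUVEC/PBMC co-culture, LPS system; 24 h after dosing; IL-1a by ELISA; gain or loss of signal fitted bidirectionally vs DMSO baseline.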

Read-out in test [3]: Monocyte Chemoattractant Protein-1 (MCP1), CCL2 (gene 6347)
Nature of the test: BSK_LPS_MCP1: BioMAP Diversity Plus: LPS Assay for Monocyte Chemoattractant Protein-1 (MCP1) Biomarker Activity (AID 2283081).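 As to AC50: secreted MCP-1 protein quantified by ELISA in culture supernatant.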 The conditions noted are these: primary human HUVEC with PBMC; actives raise or lower the signal. In short, it runs like this:
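ELISA read-out of MCP-1 after 24 h chemical dosing of a human umbilical vein endothelial cell/peripheral blood mononuclear cell co-culture stimulated with LPS. Gain or loss of signal fitted relative to DMSO controls.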

Test [4] in a line: BSK_LPS_PGE2: BioMAP Diversity Plus: LPS Assay for Prostaglandin E2 (PGE2) Biomarker Activity (AID 2283082). The conditions noted are these: primary human HUVEC with PBMC; actives raise or lower the signal. The method in brief:
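ELISA read-out of PGE2 from human umbilical vein endothelial cells co-cultured with peripheral blood mononuclear cells under LPS, 24 h post-dose. Gain or loss of signal scored relative to DMSO baseline.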

Read-out in test [5]: Macrophage colony-stimulating factor (MCSF), CSF1 (gene 1435)
Nature of the test: BSK_LPS_MCSF: BioMAP Diversity Plus: LPS Assay for Macrophage colony-stimulating factor (MCSF) Biomarker Activity (AID 2283083). The following applies: primary human HUVEC with PBMC; actives raise or lower the signal. In short, it runs like this:
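HUVEC + PBMC co-culture (human primary), 24 h post-dose; M-CSF by ELISA; gain/loss of signal fitted bidirectionally vs DMSO baseline.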

Read-out in test [6]: Tissue Factor, F3 (gene 2152)
As to the kind of experiment: BSK_LPS_TissueFactor: BioMAP Diversity Plus: LPS Assay for Tissue Factor Biomarker Activity (AID 2283084). The conditions noted are these: primary human HUVEC with PBMC; actives raise or lower the signal. In short, it runs like this:
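HUVEC/PBMC co-culture, LPS-activated; CD142 ELISA read 24 h post-dose; bidirectional curve fit vs DMSO negative control.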

Read-out in test [7]: Tumor necrosis factor (Homo sapiens) (UniProt P01375)
Nature of the test: BSK_LPS_TNFa: BioMAP Diversity Plus: LPS Assay for Tumour Necrosis Factor alpha (TNFa) Biomarker Activity (AID 2283085).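 As to AC50: TNFa protein level quantified by ELISA in the co-culture.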 The conditions noted are these: primary human HUVEC with PBMC; actives raise or lower the signal. The method in brief:
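HUVEC/PBMC co-culture, LPS-stimulated; 24 h post-dose; TNFa by ELISA; gain or loss of signal fitted bidirectionally vs DMSO baseline.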

Read-out in test [8]: Vascular cell adhesion molecule 1 (VCAM1), VCAM1 (gene 7412)
As to the kind of experiment: BSK_LPS_VCAM1: BioMAP Diversity Plus: LPS Assay for Vascular cell adhesion molecule 1 (VCAM1) Biomarker Activity (AID 2283086). The conditions noted are these: primary human HUVEC with PBMC; actives raise or lower the signal. The method in brief:
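ELISA read-out of VCAM-1 at 24 h post-dosing in an LPS-driven HUVEC/PBMC primary human co-culture; gain or loss of signal fitted bidirectionally against DMSO baseline. Cytotoxicity tracked in parallel cultures by SRB total-protein staining.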

Read-out in a further test: CD38, CD38 (gene 952)
As to the kind of experiment: BSK_SAg_CD38: BioMAP Diversity Plus: SAg Assay for CD38 Biomarker Activity (AID 2283087). The following applies: primary human HUVEC with PBMC; actives raise or lower the signal. In short, it runs like this:
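Measures CD38 on a human endothelial/PBMC co-culture driven by SEB and TSST-1, 24 h after compound exposure, using ELISA with fluorescence detection; DMSO defines baseline for bidirectional curve fitting.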

Read-out in a further test: CD40, CD40 (gene 958)
Nature of the test: BSK_SAg_CD40: BioMAP Diversity Plus: SAg Assay for CD40 Biomarker Activity (AID 2283088). The conditions noted are these: primary human HUVEC with PBMC; actives raise or lower the signal. The method in brief:
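HUVEC/PBMC co-culture, 24 h post-dose; CD40 by ELISA, fluorescence intensity; bidirectional fit vs DMSO negative control.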

Read-out in test [9]: Monocyte Chemoattractant Protein-1 (MCP1), CCL2 (gene 6347)
Nature of the test: BSK_SAg_MCP1: BioMAP Diversity Plus: SAg Assay for Monocyte Chemoattractant Protein-1 (MCP1) Biomarker Activity (AID 2283090). The following applies: primary human HUVEC with PBMC; actives raise or lower the signal. In short, it runs like this:
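Values derive from bidirectional fitting of ELISA-measured MCP1 against DMSO controls. Readings were taken 24 h after dosing human vascular endothelial cells co-cultured with peripheral blood mononuclear cells under superantigen stimulation.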

Read-out in test [10]: E-selectin (Homo sapiens) (UniProt P16581)
As to the kind of experiment: BSK_SAg_Eselectin: BioMAP Diversity Plus: SAg Assay for Eselectin Biomarker Activity (AID 2283091). The following applies: primary human HUVEC with PBMC; actives raise or lower the signal. In short, it runs like this: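 E-selectin ELISA readout at 24 h post-dosing in human umbilical vein endothelial cell/PBMC co-culture; gain or loss of signal fitted relative to DMSO baseline.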

Read-out in test [11]: Monokine induced gamma interferon (MIG), CXCL9 (gene 4283)
As to the kind of experiment: BSK_SAg_MIG: BioMAP Diversity Plus: SAg Assay for Monokine induced gamma interferon (MIG) Biomarker Activity (AID 2283092). The conditions noted are these: primary human HUVEC with PBMC; actives raise or lower the signal. The method in brief:
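HUVEC plus human PBMC co-culture, chemicals dosed and MIG (CXCL9) quantified by ELISA at 24 h. Bidirectional curve fitting against DMSO as negative control and baseline, so both gain and loss of signal count as activity.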

A short description of test [12]: BSK_SAg_PBMCCytotoxicity: PBMC Cytotoxicity Assessment in the BioMAP Diversity Plus: SAg Assay (AID 2283093).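 Also: fitted both ways against DMSO so a hit may be loss or gain of signal.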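 As to AC50: PBMC superantigen activated with SEB plus TSST-1 one hour after compound addition.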 The conditions noted are these: primary human HUVEC with PBMC. The method in brief:
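PBMC viability by Alamar Blue reduction, fluorescence read at 546/580 nm after 6 h dye exposure. Cells were dosed 1 h before SEB plus TSST-1 activation (20 ng/mL final each), then held 90 h; endothelial/PBMC human co-culture.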

Read-out in test [13]: Interleukin-8 (IL8), CXCL8 (gene 3576)
As to the kind of experiment: BSK_SAg_IL8: BioMAP Diversity Plus: SAg Assay for Interleukin-8 (IL8) Biomarker Activity (AID 2283094). The following applies: primary human HUVEC with PBMC; actives raise or lower the signal. The method in brief: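 HUVEC/PBMC co-culture, 24 h post-dose; IL-8 by ELISA. Gain or loss of signal fitted bidirectionally vs DMSO baseline.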

The nature of test [14]: BSK_SAg_Proliferation: Cell Proliferation Assessment in the BioMAP Diversity Plus: SAg Assay (AID 2283095).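 Also: relative cell number as total protein by SRB absorbance in sub-confluent culture.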 The following applies: primary human HUVEC with PBMC. In short, it runs like this:
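HUVEC/PBMC co-culture, 96-well. TCA-fixed (10%), 0.1% SRB stain, A560 at 96 h. Protein content used as viability readout; bidirectional fitting vs DMSO control.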

Test [15] in a line: BSK_SAg_SRB: Viability Assessment in the BioMAP Diversity Plus: SAg Assay (AID 2283096).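 Also: cells read one day after compound addition; hits may be either gain or loss of signal compared with DMSO.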 The conditions noted are these: primary human HUVEC with PBMC. In short, it runs like this: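 Compounds were added to a human vascular co-culture of umbilical vein endothelium and PBMC. After 24 h, parallel cultures were fixed with 10% TCA, stained with 0.1% sulforhodamine B and read at 560 nm. Gain or loss of signal was fitted relative to DMSO.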

Test [16] deals with human CYP19A1, CYP19A1 (gene 1588) (UniProt P11511). Nature of the test: NVS_ADME_hCYP19A1: NovaScreen (NVS) CYP450-related Enzyme Activity (ADME) Assay for human CYP19A1 (AID 2283098; active = hit-call score of the fitted dose curve at least 0.9, where 1 is the maximum;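 as to AC50: potency for inhibitors seen as loss of fluorescent enzyme signal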). In short, it runs like this:
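Fluorescence intensity read-out; activity taken as signal loss relative to acetonitrile vehicle. Extracted enzyme, specific substrate, no cells, 0.5 h exposure. Duplicate single-point screen at 10 uM, then concentration–response follow-up for actives.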

Sequence of E-selectin (Homo sapiens) (P16581 whole entry, looked up): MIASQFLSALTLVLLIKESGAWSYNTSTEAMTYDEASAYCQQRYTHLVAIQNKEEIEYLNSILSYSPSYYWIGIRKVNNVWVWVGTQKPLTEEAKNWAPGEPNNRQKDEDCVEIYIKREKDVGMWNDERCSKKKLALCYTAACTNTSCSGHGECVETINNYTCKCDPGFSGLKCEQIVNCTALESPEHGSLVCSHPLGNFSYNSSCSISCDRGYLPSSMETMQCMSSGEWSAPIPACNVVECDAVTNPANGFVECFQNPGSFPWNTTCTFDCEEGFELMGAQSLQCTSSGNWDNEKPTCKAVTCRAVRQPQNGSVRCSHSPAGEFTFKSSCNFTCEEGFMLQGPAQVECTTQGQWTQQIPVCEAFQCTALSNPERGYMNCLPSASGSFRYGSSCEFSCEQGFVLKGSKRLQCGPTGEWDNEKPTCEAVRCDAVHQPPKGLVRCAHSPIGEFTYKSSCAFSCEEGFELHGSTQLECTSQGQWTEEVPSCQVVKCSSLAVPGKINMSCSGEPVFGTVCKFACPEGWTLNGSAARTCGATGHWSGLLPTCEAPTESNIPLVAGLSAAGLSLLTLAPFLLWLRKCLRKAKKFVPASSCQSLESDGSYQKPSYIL
Sequence of human CYP19A1, CYP19A1 (gene 1588) (P11511 whole entry, looked up): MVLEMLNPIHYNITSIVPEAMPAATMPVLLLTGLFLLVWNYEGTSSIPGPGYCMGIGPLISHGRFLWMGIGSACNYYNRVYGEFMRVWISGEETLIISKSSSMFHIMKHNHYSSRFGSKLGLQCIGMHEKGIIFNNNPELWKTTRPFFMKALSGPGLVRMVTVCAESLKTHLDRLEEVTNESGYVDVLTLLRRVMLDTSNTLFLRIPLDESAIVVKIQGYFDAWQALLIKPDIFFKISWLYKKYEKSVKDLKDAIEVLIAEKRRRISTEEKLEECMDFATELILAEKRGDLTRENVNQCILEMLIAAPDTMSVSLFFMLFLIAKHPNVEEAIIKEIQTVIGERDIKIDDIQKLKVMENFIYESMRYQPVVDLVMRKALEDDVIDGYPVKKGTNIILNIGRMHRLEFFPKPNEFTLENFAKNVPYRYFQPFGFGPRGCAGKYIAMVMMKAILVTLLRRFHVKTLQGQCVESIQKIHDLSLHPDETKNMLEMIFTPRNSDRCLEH
Sequence of Tumor necrosis factor (Homo sapiens) (P01375 whole entry, looked up): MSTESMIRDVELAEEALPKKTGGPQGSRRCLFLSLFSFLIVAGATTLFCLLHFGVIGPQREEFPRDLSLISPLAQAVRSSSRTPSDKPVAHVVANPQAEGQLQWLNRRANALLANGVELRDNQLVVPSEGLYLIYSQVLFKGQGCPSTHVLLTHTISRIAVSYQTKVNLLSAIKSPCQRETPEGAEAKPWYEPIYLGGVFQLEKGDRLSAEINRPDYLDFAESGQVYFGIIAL

With `c1ccc2[nH]c(-c3cscn3)nc2c1`, the outcome in test [1], in [2], in test [3], in test [4], in test [5] and in [6] was inactive. The outcome in [7] is “inactive”; in test [8], “inactive”; with CD38, CD38 (gene 952), “inactive”; in the test with CD40, CD40 (gene 958), “inactive”; in test [9], “inactive”; in test [10], “inactive”. Moreover, the result in test [11], in [12], in [13], in [14] and in [15] was inactive.
Regarding `COC(=O)c1ccccc1C(=O)O`, the result in test [1], in test [2], in [3], in [4], in test [5] and in test [6] was inactive. The outcome was “inactive” in [7]; “inactive” in [8]; “inactive” with CD38, CD38 (gene 952); “inactive” in test [9]; “inactive” in test [11]; “inactive” in test [12]. In addition, the result in [13], in [14] and in test [15] was inactive. For the same compound, the AC50 with CD40, CD40 (gene 958) was 6.97 µM (active); in test [10], 5.96 µM (active); in test [16], 3.5 µM (active).
Consider `CCNc1nc(N)nc(Cl)n1`, for which the outcome in test [1], in [2], in test [3], in test [4], in test [5] and in test [6] was inactive. Further, the outcome is “inactive” in test [8]; “inactive” with CD38, CD38 (gene 952); “inactive” with CD40, CD40 (gene 958); “inactive” in [9]; “inactive” in test [10]; “inactive” in [11]. For the same compound, the outcome in test [12], in test [13], in [14] and in test [15] was inactive. The AC50 in test [7] was 14.3 µM (active).
In the case of `COc1nc(C)nc(NC(=O)NS(=O)(=O)c2ccccc2OCCCl)n1`, the outcome in test [1], in test [2], in test [3], in test [4], in [5] and in test [6] was inactive. Besides, the outcome in test [7] was “inactive”; in [8], “inactive”; with CD38, CD38 (gene 952) it was “inactive”; with CD40, CD40 (gene 958), “inactive”; in test [9], “inactive”; in test [10] it was “inactive”. Further, the result in [11], in test [12], in test [13], in test [14] and in test [15] was inactive.
Regarding `CC(=O)[C@H]1CC[C@H]2[C@@H]3CCC4=CC(=O)CC[C@]4(C)[C@H]3CC[C@]12C`, the AC50 in test [1] is 8 µM (active); in [3], 25 µM (active); in the test with CD38, CD38 (gene 952), 25.7 µM (active); with CD40, CD40 (gene 958), 20 µM (active); in [10] it was 1.01 µM (active); in test [12], 9.94 µM (active). Besides, the results for the AC50 in [14] and in test [15] were 28.8 µM (active) and 4.21 µM (active), respectively. Besides, the result in [2], in [4], in test [5], in test [6], in test [7] and in [8] was inactive. Further, the outcome in [9], in test [11], in test [13] and in test [16] was inactive.
